Screens deposited in PubChem by National Center for Advancing Translational Sciences (NCATS).
Shown are actives, neighbours in structure and some others; about 21% of the full set was active somewhere.
Pf growth 48h = P. falciparum growth inhibition at 48 hours (one generation); 310,000 compounds, 5.9% hits; Potency, µM (top dose mostly 28.7 µM), for inactives: at the highest dose activity change, negative = inhibition, usual class: inhibitors; AID 504832; P. falciparum luciferase growth in erythrocytes, 48 h; note: potency is the fitted concentration of half-maximal effect; % is set by controls: 0 for no effect and ±100 for the full control effect
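Erythrocytes infected with P. falciparum carrying an integrated firefly luciferase reporter (2% hematocrit, 0.1% parasitemia final) were exposed to compounds in RPMI 1640 with 0.5% Albumax at 37 C, 5% CO2. Growth inhibition was scored as reduced luminescence.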
HCV inh = blocks hepatitis C virus. Huh7.5.1 HCVcc-Cre infection, luciferase reporter, 44 h. Potency, µM (titrated, usually from 41.8 µM), inactives show at the top dose activity change, negative = inhibition, actives largely listed as inhibitors. 340,000 compounds, 3.4% hits. AID 651820; note: potency is the fitted concentration of half-maximal effect; % is set by controls: 0 for no effect and ±100 for the full control effect
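Luciferase read-out (15 sec integration) after a 15 min room-temperature substrate step quantifies HCVcc-Cre infection. Cells, 1,000 per well, had compound added 4 h post-plating, then virus at ~0.5 moi, and were cultured 44 h.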
Shiga inhibitor = blocks Shiga toxin action in Vero cells; Vero cells, Shiga toxin protein synthesis inhibition reporter; inhibition, % at 38.7 µM; 290,000 compounds, 9.2% hits; AID 2315; in the data active = inhibition mostly above about 28%, no sharp cut-off; inactive = mostly below about 43%; note: 0% is about no effect
Cycloheximide cs = counter-screen hit for Shiga toxin inhibitors, cycloheximide. cell reporter, cycloheximide protein synthesis inhibition counterscreen. max response, %. 300,000 compounds, 12% hits. AID 2314; in the data active = max response mostly above about 13%, no sharp cut-off; inactive = mostly below about 14%; note: read at 38.3 µM for the half of the compounds with a filed dose; 0% is about no effect
Pf growth 96h = P. falciparum growth inhibition at 96 hour, primary screen for plastid delayed-death inhibitors; P. falciparum luciferase reporter growth, 96 h; Potency, µM (series often up to 28.7 µM), inactives show at the highest dose activity change, negative = inhibition, hits mostly inhibitors; 320,000 compounds, 6.9% hits; AID 504834; note: potency is the fitted concentration of half-maximal effect; % is set by controls: 0 for no effect and ±100 for the full control effect
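Parasite growth measured via integrated firefly luciferase reporter in P. falciparum. Infected erythrocytes at 2% hematocrit, 0.05% parasitemia final were treated 96 hours at 37 C under 5% CO2, and luminescence was read.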
HCMV antiviral = blocks human cytomegalovirus replication; HFF cells, HCMV-luciferase reporter, 72 h; hits give low values; activity change, negative = inhibition, % at 57.5 µM; 410,000 compounds, 4.5% hits; AID 1259415; in the data active = activity change below about -60%; inconclusive = no clear call, values can overlap the other calls; inactive = above about -39%; note: % is set by controls: 0 for no effect and ±100 for the full control effect
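After 16 h attachment at 37C, HFF cells received test compound and HCMV-luciferase (1 PFU/cell); reporter luminescence read 72 h later, data normalized against buffer-only and known inhibitor Salinomycin.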
* marks the source's active call; other numbers are inactive results; ? = inconclusive; . = no result shown. Unless noted, calls come from the whole dose curve; as a rule, active = well fitted inhibition curve with a large enough effect; inconclusive = small, poorly fitted or top-dose-only effect, or another doubt; inactive = no such curve, though single readings can be large or run the other way.

SMILES	Pf growth 48h	HCV inh	Shiga inhibitor	Cycloheximide cs	Pf growth 96h	HCMV antiviral
CCOC(=O)c1ccc(NC(=O)c2nc(SC(C)C)ncc2Cl)cc1	.	.	.	.	.	-11
CCc1ccc(C(=O)NCC2COc3ccccc3O2)o1 (centres undefined)	61%	1%	57*	23*	44%	21
C=CCn1c(=NC(=O)CN2C(=O)CCC2=O)sc2cccc(OC)c21	-7%	7%	-3	-3	4%	-24
CSc1nc2ccc3nc(NC(=O)c4ccc(C)cc4)sc3c2s1	24%	-9%	10	5	46%	-8
COc1cccc(CNc2nc3cc(-c4ccc(OC)cc4C)sc3c(=O)n2C)c1	.	.	.	.	.	-1
O=C(CSc1nc2ccccc2n1Cc1cccc(C(F)(F)F)c1)NCc1ccccc1	.	.	.	.	.	-14
Cc1cc(=O)oc2cc(NC(=O)c3cccc(Br)c3)ccc12	149%	0%	.	-3	?	-74*
CCOC(=O)[C@H]1[C@H]2COc3cc(OC)ccc3[C@@H]2N2C(=O)N(c3cccc(Cl)c3)C(=O)[C@@]12C	?	?	-3	-3	?	.
O=S(=O)(Nc1cccc(-c2ccc(N3CCCCCC3)nn2)c1)c1cccc(F)c1	40%	-4%	116*	40*	-2%	-10
CC(=O)c1cccc(Nc2cc(C)nc3ccc(C)cc23)c1	4.1µM*	?	5	7	?	-8
Cc1nn(-c2nc3ccccc3[nH]2)c(N)c1-c1ccccc1	53%	32µM*	67*	42*	-19%	38
CCc1ccc(NC(=O)CSC2=Nc3ccccc3C3=NC(CCC(=O)NCc4ccccc4)C(=O)N23)cc1 (centres undefined)	.	.	.	.	.	13
Cc1cccc(N2CCN(C(=O)CNC(=O)c3cccc([N+](=O)[O-])c3)CC2)c1C	-13%	11µM*	-9	-7	?	-64*
CC(=O)OCCN1C(=O)c2ccc(-c3nc4ccccc4c(=O)o3)cc2C1=O	.	-14%	.	.	.	?
COc1ccc(OC)c(NC(=O)c2ccccc2NC(=O)c2ccco2)c1	3.3µM*	?	1	-4	-6%	0
Cc1cc(C)cc(NS(=O)(=O)c2ccc3[nH]cc(C(=O)NCc4ccccc4Cl)c(=O)c3c2)c1	.	.	.	.	.	-12
Nc1nc(-c2cc3ccccc3o2)cs1	225%	-5%	98*	33*	86%	12
COc1ccc(/C=N/NC(=O)c2ccccc2O)cc1CN1CCOCC1	0%	14%	40	7	7%	44
CCOc1ccc(N/C=C/C(=O)c2ccc(OC)cc2)cc1	-1%	-5%	132*	20*	?	19
CC(=O)c1ccc(NC(=O)c2ccc3c(=O)n4c(nc3c2)CCCCC4)cc1	?	?	16	7	18%	-31
CC(NC(=O)COC(=O)/C=C/c1ccco1)c1ccccc1 (centres undefined)	11%	-2%	9	-5	21%	-37
CCC1CN(C(=O)Nc2ccccc2C(F)(F)F)c2ccccc2S1 (centres undefined)	.	.	.	.	.	0
COc1cc(S(=O)(=O)NCCc2c(C)[nH]c3ccccc23)c(C)cc1C	.	.	.	.	.	-103*
COc1ccc(OCCSc2n[nH]c(N)n2)cc1	22%	-8%	49	31*	.	76
O=C(/C=C/c1ccccc1Cl)OCC(=O)N1CCc2ccccc21	.	.	.	.	.	-20
SMILES	Pf growth 48h	HCV inh	Shiga inhibitor	Cycloheximide cs	Pf growth 96h	HCMV antiviral
Cc1ccc(NC(=O)CC2Oc3ccc(C)cc3NC2=O)cc1 (centres undefined)	.	3%	-10	14	305%	-19
COC(=O)c1ccc(NC(=O)NCCCl)cc1	-10%	-23%	34	12	-4%	-3
Cc1ccccc1Cn1c(=O)n(CCCC(=O)NCc2ccco2)c(=O)c2ccccc21	?	0%	14	14*	?	-27
COc1cccc(-c2nc(S(=O)(=O)c3ccccc3)c(N3CCCCC3)o2)c1	.	.	.	.	.	-2
COCCCn1c(=S)[nH]c(C)c(C)c1=O	-11%	22%	-11	1	-4%	36
COc1ccc(/C=C2\SC(=S)N(CCC(=O)NCCCn3ccnc3)C2=O)cc1	?	13%	16	18*	?	-32
O=C(NC1CCCCC1)Oc1ccccc1	57%	-3%	51	30*	0%	-1
CCC(CC)c1nn2c(=O)cc(COc3ccc(NC(=O)c4cccc(Cl)c4)cc3)nc2s1	.	.	.	.	.	-6
Cc1ccc(CCNC(=O)C2CCN(S(=O)(=O)c3ccc4nc5c(c(C(=O)O)c4c3)CCCC5)CC2)cc1	?	14%	18	1	?	44
CCc1nnc(SCC(=O)N(C)c2ccccc2)c2cc3sccc3n12	.	.	.	.	.	-67*
Cc1ccc(/C=N/NC(=O)c2ccc3c(c2)OCCO3)s1	203%	-17%	55*	38*	56%	83
Cc1ccc(NC(=O)Nc2cccc(C)n2)c(C)c1	74%	6%	20	36	90%	41
COc1ccc(C2c3c(ccc4ccccc34)Oc3ncn4nc(Cc5ccccc5)nc4c32)cc1OC (centres undefined)	1.7µM*	?	-11	-1	1.5µM*	0
CN(C)c1ccc(N=Nc2ccccc2C(=O)OCC(=O)N2CCCCCC2)cc1	-2%	3%	56*	28*	0%	-13
Cc1ccccc1NC(=O)Cn1c(=O)n(Cc2ccc3c(c2)OCO3)c(=O)c2ccccc21	.	.	.	.	.	-61*
Cc1cc(C)c2c(CN3CCC(C)CC3)cc(=O)oc2c1C	?	?	-4	-1	-26%	-9
Cn1ncc([N+](=O)[O-])c1C(=O)Nc1ccc(-c2nc3ccccc3[nH]2)cc1	?	?	48*	42*	?	-28
S=C(NCc1ccccn1)Nc1ccc(Br)cc1Cl	67%	2%	44*	18*	7%	1
O=C(Cn1cc(C(F)(F)F)cc(Cl)c1=O)NCc1ccccc1	65%	15%	73*	44*	73%	53
